Source: PubChem BioAssay (NCATS)
Records with an inconclusive call do not appear. Active and inactive are the calls of the source. Calls come from the whole dose curve; as a rule, active = well fitted inhibition curve with a large enough effect; inconclusive = small, poorly fitted or top-dose-only effect; inactive = flat fitted curve, though single readings scatter.

The molecules below were run on Zika virus NS2B-NS3 protease (assay: Primary screen GU AMC qHTS for Zika virus inhibitors (AID 1347154; note: nearly all actives have a fitted effect of over 70% in size;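 for activity change, negative = inhibition: 0% = no-inhibitor control and -100% = no-enzyme control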)). Conditions: Zika NS2B-NS3 unlinked protease, AMC fluorogenic substrate; series mostly up to 54.1 µM; activity change, negative = inhibition: at the top concentration.
Outline: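 Unlinked Zika NS2B hydrophilic domain–NS3 protease complex at 25 nM in 10 mM Tris-HCl pH 8.0, 0.01% Tween 20, with an AMC peptide substrate. Fluorescence change (340/450 nm) over 15 min at room temperature, normalized to controls, fitted to 4-parameter Hill.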
Potency is the fitted concentration of half-maximal effect.

Structure (SMILES) | activity change, negative = inhibition | Potency
Cc1ncc2n1-c1ccc(Cl)cc1C(c1ccccc1F)=NC2 | -1.08% (inactive) | 
C[C@@H]1C[C@@H]([C@H](O)CC2CC(=O)NC(=O)C2)C(=O)[C@@H](C)C1 |  | inactive
CN1C(=O)CN=C(c2ccccc2)c2cc([N+](=O)[O-])ccc21 | 4.41% (inactive) | 
C[C@H](CN1CCOCC1)C(C(=O)N1CCCC1)(c1ccccc1)c1ccccc1 | -4.02% [at 104 µM] (inactive) | 
CC(CC(C#N)(c1ccccc1)c1ccccc1)N(C)C (centres undefined) | 0.532% [at 104 µM] (inactive) | 
COP(=S)(OC)Oc1ccc(Sc2ccc(OP(=S)(OC)OC)cc2)cc1 | -7.72% (inactive) | 
CCOC(=O)NC(O)C(Cl)(Cl)Cl (centres undefined) | -0.0254% (inactive) | 
Cc1nc2ccccc2c(=O)n1-c1ccccc1Cl | -0.954% [at 104 µM] (inactive) | 
CC(=O)OC1(c2ccccc2)CCN(CCc2ccccc2)CC1 | -5.32% [at 104 µM] (inactive) | 
NCc1cccnc1 | 5.09% (inactive) | 
CCC(OC(C)=O)C(CC(C)NC)(c1ccccc1)c1ccccc1 (centres undefined) | 5.47% [at 104 µM] (inactive) | 
CN1[C@@H]2CC[C@H]1CC(OC(=O)c1cc(Cl)cc(Cl)c1)C2 (some centres undefined) |  | inactive
CCCN(CCC)CCc1c[nH]c2ccccc12 | -1.42% [at 104 µM] (inactive) | 
CN1C(=O)CN=C(c2ccccc2)c2cc(Cl)ccc21 | 0.296% (inactive) | 
C=CCOC(Cn1ccnc1)c1ccc(Cl)cc1Cl (centres undefined) | -0.698% (inactive) | 
CC1N=C(N)OC1c1ccccc1 (centres undefined) | 1.37% [at 104 µM] (inactive) | 
CC(C)=C[C@@H]1[C@@H](C(=O)OCc2coc(Cc3ccccc3)c2)C1(C)C | -14.1% (inactive) | 
CCCCCCCCC(=O)NCc1ccc(O)c(OC)c1 | -2.12% (inactive) | 
Oc1ccc([C@H]2CNCc3c2ccc(O)c3O)cc1O |  | 10.2 µM (active)
COc1ccc2c3c1O[C@H]1[C@@H](O)C=C[C@H]4[C@@H](C2)N(C)CC[C@@]341 | 5.13% [at 104 µM] (inactive) | 

Structure (SMILES) | activity change, negative = inhibition | Potency
CC(Cc1ccc2c(c1)OCO2)NO (centres undefined) | -8.74% [at 104 µM] (inactive) | 
CN(C)C(=O)Oc1cc(OC(=O)N(C)C)cc(C(O)CNC(C)(C)C)c1 (centres undefined) | -3.84% (inactive) | 
N#Cc1nn(-c2c(Cl)cc(C(F)(F)F)cc2Cl)c(N)c1S(=O)C(F)(F)F (centres undefined) |  | inactive
CCN(CC)CCOC(=O)C(C)(c1ccccc1)c1ccccc1 | 4.46% (inactive) | 
Cc1ccc(N=CN(C)C=Nc2ccc(C)cc2C)c(C)c1 | -6.81% (inactive) | 
CC(C)(O)C(Cl)(Cl)Cl | 3.78% (inactive) | 
Oc1ccc2[nH]cc(CCCCN3CC=C(c4ccccc4)CC3)c2c1 |  | inactive
c1ccc2nc(N3CCNCC3)ccc2c1 | -15.1% (inactive) | 
CN1CCC(N(Cc2ccccc2)c2ccccc2)CC1 | 0.0149% (inactive) | 
CCC(=O)O[C@H]1CC[C@H]2[C@@H]3CCC4=CC(=O)CC[C@]4(C)[C@H]3CC[C@]12C | -9.27% (inactive) | 
NC1(c2ccccc2)CCCCC1 | 0.467% [at 104 µM] (inactive) | 
C[N+](C)(C)CCOC(=O)C(O)(c1ccccc1)c1ccccc1 | -7.6% (inactive) | 
OC(c1ccccc1)(c1ccccc1)C1CCNCC1 | -6.82% (inactive) | 
O=c1n(Cl)c(=O)n(Cl)c(=O)n1Cl | -2.28% (inactive) | 
CCNc1nc(Cl)nc(NCC)n1 | 0.601% (inactive) | 
C[N+]1(C)[C@@H]2CC[C@H]1CC(OC(=O)C(CO)c1ccccc1)C2 (some centres undefined) | -3.26% (inactive) | 
Nc1ccc(Cl)cc1C(=O)c1ccccc1F | -1.29% (inactive) | 
C[C@H]1C(=O)O[C@@H]2CCN3CC=C(COC(=O)[C@](C)(O)[C@]1(C)O)[C@H]23 | 2.09% (inactive) | 
COc1ccc(OC)c(CC(C)N)c1 (centres undefined) | 3.37% [at 104 µM] (inactive) | 
